From PMC5540273 (PLoS ONE, 2017)

Assays:
Details in all cases: concentration: 1 μM, replicates: in singlicate; n = 1
[1] = test system: NEK11
[2] = test system: NEK1
[3] = test system: NEK2
[4] = test system: NEK3
[5] = test system: NEK4
[6] = test system: NEK5
[7] = test system: NEK6
[8] = test system: NEK7
[9] = test system: NEK9
[10] = test system: T1, NIK
T1 construct: gene MAP3K14
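Further: KINOMEscan kinase panel screen.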

Cl.Cl.NCC(NCc1ccc(-c2ccnc3[nH]ccc23)s1)c1ccccc1 (centres unmarked) [GSK1321565]
%Inh [1]: 13% | %Inh [2]: 0% | %Inh [3]: 0% | %Inh [4]: 0% | %Inh [5]: 0% | %Inh [6]: 10% | %Inh [7]: 0% | %Inh [8]: 0% | %Inh [9]: 6% | %Inh [10]: 20%

Cl.NC(=O)c1cccc(Nc2nccc(Nc3ccc(Oc4c(Cl)cccc4Cl)c(Cl)c3)n2)c1 [GW659009]
%Inh [1]: 0% | %Inh [2]: 0% | %Inh [3]: 1% | %Inh [4]: 87% | %Inh [5]: 3% | %Inh [6]: 26% | %Inh [7]: 86% | %Inh [8]: 5% | %Inh [9]: 6% | %Inh [10]: 14%

CCn1c(-c2nonc2N)nc2c(C#CC(C)(C)O)ncc(OCCCCN)c21.O=C(O)C(F)(F)F.O=C(O)C(F)(F)F [GSK507274]
%Inh [1]: 50% | %Inh [2]: 0% | %Inh [3]: 34% | %Inh [4]: 5% | %Inh [5]: 34% | %Inh [6]: 11% | %Inh [7]: 1% | %Inh [8]: 0% | %Inh [9]: 0% | %Inh [10]: 68%

O=C(Nc1n[nH]c2nc(-c3ccc(O)cc3)ccc12)C1CC1 [SB-710363]
%Inh [1]: 0% | %Inh [2]: 0% | %Inh [3]: 3% | %Inh [4]: 17% | %Inh [5]: 2% | %Inh [6]: 0% | %Inh [7]: 0% | %Inh [8]: 12% | %Inh [9]: 0% | %Inh [10]: 2%

Cc1ccc(C(=O)N2CC[C@@H](O)C2)cc1-n1c(C)cc(OCc2ccc(F)cc2F)c(Br)c1=O
%Inh [1]: 0% | %Inh [2]: 0% | %Inh [3]: 0% | %Inh [4]: 31% | %Inh [5]: 0% | %Inh [6]: 0% | %Inh [7]: 0% | %Inh [8]: 0% | %Inh [9]: 0% | %Inh [10]: 0%

CNC(=O)c1ccccc1Nc1nc(Nc2ccc(N3CCOCC3)cc2)ncc1Cl.Cl [GSK1576028]
%Inh [1]: 85% | %Inh [2]: 86% | %Inh [3]: 89% | %Inh [4]: 93.3% | %Inh [5]: 65% | %Inh [6]: 100% | %Inh [7]: 98.6% | %Inh [8]: 98% | %Inh [9]: 97.7% | %Inh [10]: 36%

COCCOCCOc1cc2ncc3c4ccc(C#N)cc4[nH]c3c2cc1OC
%Inh [1]: 0% | %Inh [2]: 0% | %Inh [3]: 53% | %Inh [4]: 33% | %Inh [5]: 0% | %Inh [6]: 0% | %Inh [7]: 0% | %Inh [8]: 15% | %Inh [9]: 7% | %Inh [10]: 65%

CC(=O)N1CCN(c2ccc(Nc3nccc(-c4sc(C(C)C)nc4-c4cccc(NS(=O)(=O)c5cccc(Cl)c5)c4)n3)cn2)CC1 [GSK1660437]
%Inh [1]: 90% | %Inh [2]: 0% | %Inh [3]: 42% | %Inh [4]: 0% | %Inh [5]: 6% | %Inh [6]: 2% | %Inh [7]: 32% | %Inh [8]: 73% | %Inh [9]: 85% | %Inh [10]: 17%

FC(F)(F)c1ccc(/C=C/c2cncnc2Nc2ccc3[nH]c(Cc4ccccc4)nc3c2)cc1 [GW709199]
%Inh [1]: 9% | %Inh [2]: 0% | %Inh [3]: 0% | %Inh [4]: 30% | %Inh [5]: 0% | %Inh [6]: 23% | %Inh [7]: 13% | %Inh [8]: 0% | %Inh [9]: 2% | %Inh [10]: 0%

COc1cc(Nc2ncc3c(C)nc(-c4cc5ccccc5[nH]4)n3n2)cc(OC)c1OC [GW869516]
%Inh [1]: 86% | %Inh [2]: 16% | %Inh [3]: 70% | %Inh [4]: 89% | %Inh [5]: 41% | %Inh [6]: 99% | %Inh [7]: 99.6% | %Inh [8]: 99.7% | %Inh [9]: 90% | %Inh [10]: 0%

Cc1ccc(C(=O)Nc2ccc(Nc3ccnc4cc(-c5nccs5)ccc34)cc2O)cc1.Cl [GW494702]
%Inh [1]: 40% | %Inh [2]: 0% | %Inh [3]: 0% | %Inh [4]: 0% | %Inh [5]: 3% | %Inh [6]: 0% | %Inh [7]: 0% | %Inh [8]: 0% | %Inh [9]: 0% | %Inh [10]: 12%

O=C(Nc1cccc(-c2nn3ccccc3c2-c2ccnc(Nc3cccc(C(F)(F)F)c3)n2)c1)c1c(F)cccc1F [GSK292658]
%Inh [1]: 0% | %Inh [2]: 0% | %Inh [3]: 8% | %Inh [4]: 0% | %Inh [5]: 0% | %Inh [6]: 0% | %Inh [7]: 0% | %Inh [8]: 4% | %Inh [9]: 16% | %Inh [10]: 0%

Cn1cc(-c2[nH]c3cc(NC(=O)[C@H](N)C4CCCCC4)cc4c3c2C=NNC4=O)cn1
%Inh [1]: 89% | %Inh [2]: 70% | %Inh [3]: 21% | %Inh [4]: 32% | %Inh [5]: 0% | %Inh [6]: 54% | %Inh [7]: 2% | %Inh [8]: 0% | %Inh [9]: 11% | %Inh [10]: 3%

O=C(O)C(F)(F)F.O=C(O)C(F)(F)F.O=c1[nH]ccc2nc(N[C@@H]3CCCNC3)nc(Nc3ccc(S(=O)(=O)N4CCOCC4)cc3)c12 [GSK2177277]
%Inh [1]: 0% | %Inh [2]: 62% | %Inh [3]: 80% | %Inh [4]: 89% | %Inh [5]: 96.1% | %Inh [6]: 51% | %Inh [7]: 46% | %Inh [8]: 35% | %Inh [9]: 14% | %Inh [10]: 87%

CC(C)(C)c1ccc2nccc(Nc3cccc(O)c3)c2c1 [GW856795]
%Inh [1]: 22% | %Inh [2]: 0% | %Inh [3]: 11% | %Inh [4]: 13% | %Inh [5]: 0% | %Inh [6]: 0% | %Inh [7]: 0% | %Inh [8]: 0% | %Inh [9]: 0% | %Inh [10]: 9%

c1ccc(-c2n[nH]cc2Nc2ccnc3ccccc23)nc1 [GW694077]
%Inh [1]: 0% | %Inh [2]: 7% | %Inh [3]: 99.1% | %Inh [4]: 3% | %Inh [5]: 0% | %Inh [6]: 6% | %Inh [7]: 0% | %Inh [8]: 0% | %Inh [9]: 41% | %Inh [10]: 19%

Cc1cccc(NC(=O)Nc2ccc(Oc3ncnc4ccn(C)c34)cc2)c1
%Inh [1]: 0% | %Inh [2]: 0% | %Inh [3]: 0% | %Inh [4]: 19% | %Inh [5]: 0% | %Inh [6]: 0% | %Inh [7]: 16% | %Inh [8]: 0% | %Inh [9]: 1% | %Inh [10]: 5%

Nc1ncc(-c2ccc3nccc(-c4ccncc4)c3c2)cc1S(=O)(=O)N1CCOCC1 [GSK1627798]
%Inh [1]: 0% | %Inh [2]: 0% | %Inh [3]: 12% | %Inh [4]: 0% | %Inh [5]: 5% | %Inh [6]: 0% | %Inh [7]: 0% | %Inh [8]: 0% | %Inh [9]: 2% | %Inh [10]: 0%

Cn1cc(-c2ccc3c(c2)CCN3C(=O)Cc2cccc(Cl)c2)c2c(N)ncnc21 [GSK2606590]
%Inh [1]: 0% | %Inh [2]: 26% | %Inh [3]: 66% | %Inh [4]: 1% | %Inh [5]: 22% | %Inh [6]: 32% | %Inh [7]: 11% | %Inh [8]: 0% | %Inh [9]: 18% | %Inh [10]: 23%

COc1cc(Nc2nccc(N3CCC(NC(=O)Nc4cccc(C(C)=O)c4)C3)n2)cc(OC)c1OC (centres unmarked) [GSK1379753]
%Inh [1]: 0% | %Inh [2]: 58% | %Inh [3]: 43% | %Inh [4]: 41% | %Inh [5]: 30% | %Inh [6]: 100% | %Inh [7]: 1% | %Inh [8]: 45% | %Inh [9]: 27% | %Inh [10]: 5%

O=C(NC1CCN(c2ccnc(Nc3ccc(F)cc3)n2)C1)c1cc2ccccc2s1 (centres unmarked) [GSK1379716]
%Inh [1]: 20% | %Inh [2]: 0% | %Inh [3]: 8% | %Inh [4]: 9% | %Inh [5]: 0% | %Inh [6]: 13% | %Inh [7]: 3% | %Inh [8]: 0% | %Inh [9]: 17% | %Inh [10]: 42%

Fc1ccc(-c2ncn(C3CCNCC3)c2-c2ccnc(Oc3ccc(-c4ccccc4)cc3)n2)cc1 [SB-245391]
%Inh [1]: 24% | %Inh [2]: 36% | %Inh [3]: 25% | %Inh [4]: 13% | %Inh [5]: 0% | %Inh [6]: 4% | %Inh [7]: 17% | %Inh [8]: 0% | %Inh [9]: 7% | %Inh [10]: 31%

Nc1n[nH]c2cnc(-c3ccccc3)cc12 [SB-642124]
%Inh [1]: 3% | %Inh [2]: 0% | %Inh [3]: 0% | %Inh [4]: 79% | %Inh [5]: 12% | %Inh [6]: 96.5% | %Inh [7]: 0% | %Inh [8]: 0% | %Inh [9]: 0% | %Inh [10]: 10%
